Assay outcomes (PubChem BioAssay)
Only some compounds are listed: those with a hit (about 1.1% of all), similar ones and a draw of the others.
HTR5A inv ctr = HTR5A inverse agonism, opioid heterodimer counter-screen. P47898. HTR5A cell line, luminescence. inhibition, % at 9.3 µM. hit rate 0.083% among 340,000. AID 504634; in the data active = inhibition mostly above about 23%, no sharp cut-off; inactive = mostly below about 18%;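 note: 0% = cells with DMSO and 100% = no-cell wells with DMSO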
Target sequence (P47898 whole entry, looked up): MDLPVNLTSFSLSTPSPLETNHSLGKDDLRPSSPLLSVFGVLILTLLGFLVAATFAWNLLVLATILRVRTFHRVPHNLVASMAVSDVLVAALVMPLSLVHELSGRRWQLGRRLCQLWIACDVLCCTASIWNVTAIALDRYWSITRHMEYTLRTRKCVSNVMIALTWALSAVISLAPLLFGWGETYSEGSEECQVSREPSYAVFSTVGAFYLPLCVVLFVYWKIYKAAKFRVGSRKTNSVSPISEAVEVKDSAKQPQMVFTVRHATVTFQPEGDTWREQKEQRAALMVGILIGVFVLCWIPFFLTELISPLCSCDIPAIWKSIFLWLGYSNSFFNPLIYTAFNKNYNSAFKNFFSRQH
HTR5A ag ctr = activates human HTR5A in OPRM1-OPRD1 agonist counter-screen. P47898. HTR5A agonist assay, luminescence, cell-based. activation, % at 9.3 µM. hit rate 0.61% among 340,000; in the data active = activation mostly above about 9.5%, no sharp cut-off; inactive = mostly below about 7.6%;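 note: 0% = cells with vehicle only and 100% = reference agonist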
MOR-DOR inv ag = mu-delta opioid heterodimer inverse agonism; P35372+P41143; cell-based MOR-DOR heterodimer luminescence; inhibition, % at 9.3 µM; hit rate 0.21% among 340,000; AID 504357; in the data active = inhibition above about 22%, passing the limit was not always enough;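 note: 0% = cells with DMSO and 100% = wells without cells with DMSO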
OPRM1-OPRD1 ag = agonists of human mu-delta opioid receptor heterodimerization; P35372+P41143; cells, OPRM1-OPRD1 heterodimerization, luminescence; activation, % at 9.3 µM; hit rate 0.3% among 340,000; AID 504326; in the data active = activation above about 18%;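 note: 0% = vehicle-treated cells and 100% = reference agonist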
Active calls of the source: *.

SMILES	HTR5A inv ctr	HTR5A ag ctr	MOR-DOR inv ag	OPRM1-OPRD1 ag
OC12CC3C[C@H](C1)C(N1CCOCC1)[C@@H](C3)C2 (stereo not given in full)	-35	10*	5	-1
O=S(=O)(c1ccccc1)N1CCN=C1SCc1cccc(Cl)c1	0	0	3	0
CCN1C(Nc2ccccc2)=NC[C@@H]1C	-6	13*	-1	0
c1ccc(CN2CCN(c3ncnc4c3[nH]c3ccccc34)CC2)cc1	15	1	-30	5
CCOc1cc(C(c2c(C)[nH][nH]c2=O)c2c(C)[nH][nH]c2=O)ccc1OCc1ccc([N+](=O)[O-])cc1	-55	11*	1	0
O=C(NCC1COc2ccccc2O1)c1cn(Cc2ccc(F)cc2)nn1 (stereo not given)	-42	13*	3	0
Cc1ccc(Cl)cc1N1CCN(C(=O)c2noc(C(C)C)c2[N+](=O)[O-])CC1	-172	42*	-276	52*
Cc1ccc2[nH]cc(CCNC(=O)C3CCCO3)c2c1 (stereo not given)	-42	11*	-1	0
COC(=O)c1c(-n2cnnn2)sc(C)c1C	-16	12*	12	-2
CN(C)c1nc(SCCOC(=O)Nc2ccccc2)nc(N(C)C)n1	14	8.8*	-46	9
Cc1ccc(C(=O)NC(C)c2ccc(F)cc2)cc1 (stereo not given)	1	0	2	0
NC(=O)CCCn1c(C(=O)c2ccc(Cl)cc2)c2ccc([N+](=O)[O-])cc2[n+]1[O-]	-27	11	-11	2
CCOc1ccccc1NS(=O)(=O)c1ccc(OC)c(OC)c1	15	-1	2	0
O=C(COc1ccccc1)N/N=C/c1ccc(O[C@@H]2O[C@H](CO)[C@@H](O)[C@H](O)[C@H]2O)cc1	4	13*	11	-2
CN(C)S(=O)(=O)c1ccc(C(=O)OCC(=O)N2CC3(C)CC2CC(C)(C)C3)cc1 (stereo not given)	-31	13*	-2	1
Cn1c(=O)cc(C(=O)N/N=C/c2ccc(F)cc2)[nH]c1=O	-20	-2	15	-3
O=C(COC(=O)C1=COCCO1)NCc1ccc(Cl)cc1	-36	13*	7	-1
C(=C\c1nccc2c1[nH]c1ccccc12)/c1ccccc1	-16	4	-6	1
C[C@H](CO)N1C[C@H](C)[C@H](CN(C)Cc2ccc(-c3ccccc3)cc2)Oc2ccc(NS(=O)(=O)c3ccccc3)cc2CC1=O	-23	14*	-24	4
CCCN(C(=O)COC(=O)COc1c(C)cccc1C)c1c(N)n(Cc2ccccc2)c(=O)[nH]c1=O	-1	0	16	-3
Cc1ccccc1-n1c(SCC(=O)NCC2CCCO2)nc2c([nH]c3ccccc32)c1=O (stereo not given)	52*	-16	54*	-10
Cc1cccc(S(=O)(=O)Nc2ccc(-c3cn4ccccc4n3)cc2)c1	4	-1	-3	1
COc1ccccc1NC(=S)N(Cc1cccs1)C1CCCC1	0	0	-2	1
CCC(CC)C(=O)c1c[nH]c(C(=O)NCCc2ccccn2)c1	-1	13*	-2	0
CCN1C=C(C(=O)OC)C(c2cccc(OC)c2OC)C(C(=O)OC)=C1	3	-1	15	-3
SMILES	HTR5A inv ctr	HTR5A ag ctr	MOR-DOR inv ag	OPRM1-OPRD1 ag
COc1ccc(-c2cc(-c3ccccc3)c(C#N)c(SCC(=O)O)n2)cc1	1	8	20	-4
Cc1ccc(-c2noc(CCCC(=O)N3CCOCC3)n2)cc1	-12	5	11	-2
Cc1nn(Cc2ccccc2Cl)c2sc(C(=O)Nc3nccs3)cc12	-18	6	-32	5
O=C(O)/C=C/c1nc(-c2ccccc2)n2ccccc12	23	3	4	-1
CCOC(=O)C(=CNc1ccc(NC2=NCC(C)S2)cc1)C(=O)OCC (stereo not given)	-26	9.8*	-18	4
CCOc1cc(CNCc2cccnc2)cc(Br)c1OCC(N)=O	-37	10*	0	0
CC(C)(C)c1nn(-c2ccccc2)c2[nH]c(=O)c(CNCc3ccc4c(c3)OCO4)cc12	-28	12*	-36	6
Cc1sc2nc(CN3CCN(c4ccc(O)cc4)CC3)[nH]c(=O)c2c1C	-39	12*	5	-1
CCCOc1ccc(C(=O)NNC(=S)NC(=O)c2cc(-c3ccc(Cl)cc3)nc3ccccc23)cc1	75*	-22	61*	-11
COCCn1cnc2c1c(=O)n(Cc1ccc(C#N)cc1)c(=O)n2Cc1ccccc1	-10	0	6	-1
CN1CCc2c(sc(NC(=O)Cc3ccccc3)c2C(N)=O)C1	-36	12	6	-1
CN1CCN(c2ccccc2NC(=O)c2ccc(-c3cccc(Cl)c3)o2)CC1	-16	-2	-335	62*
O=C(NCCC1CCCCN1S(=O)(=O)c1ccc(F)cc1)C(=O)NCc1cccnc1 (stereo not given)	6	-2	7	-1
Cn1c(O)c(C2=c3ccccc3=NC2=O)[nH]c1=S	-5	7	-12	2
O=C(COc1ccccc1)NCC(=O)Nc1cccc2ccccc12	-11	-3	17	-3
CC(C)c1nnc(NC(=O)CCC(=O)Nc2ccc(Cl)cc2)s1	3	2	11	-2
O=C(CN1C(=O)/C(=C/c2ccccc2)SC1=S)NC1C=CS(=O)(=O)C1 (stereo not given)	-16	12*	7	-1
c1cc2c(cc1C1CCCCC1)c1c3n2CCCNC3CCC1 (stereo not given)	-41	9	-86	15
CC1CCCCC1NC(=S)Nc1cccc(S(=O)(=O)N(C)C)c1 (stereo not given)	19	11*	-7	1
NC1=NC(=O)/C(=C\c2ccsc2)S1	10	3	2	0
N#Cc1ccc(COc2cccc3cccnc23)cc1	-10	14*	-11	2
CCc1[nH]nc(C(=O)N/N=C/c2ccncc2)c1C	-6	7	20	-4
COc1cccc(C(=O)O/N=C(\N)c2ccc([N+](=O)[O-])cc2)c1OC	-16	13*	-78	14
Cc1ccc2c(c1)c1c3n2CCCNC3CCC1 (stereo not given)	10	10*	-15	3
CC(=O)Nc1sc2c(c1C(c1cccs1)N1CCOCC1)CCCC2 (stereo not given)	-5	13*	3	-1
SMILES	HTR5A inv ctr	HTR5A ag ctr	MOR-DOR inv ag	OPRM1-OPRD1 ag
O=C(Nc1ccccc1)C1=C(O)CC(c2ccc(Cl)cc2)N2CCN=C12 (stereo not given)	-11	4	8	-1
COCCNC(=O)C1CCC(CNS(=O)(=O)c2ccc3c(c2)CC(C)N3C(=O)C2CC2)CC1 (stereo not given)	17	12*	17	-3
CCN(C[C@H]1N[C@@](CC)(C(=O)OC)[C@H]2C(=O)N(Cc3ccccc3)C(=O)[C@@H]12)S(=O)(=O)c1ccc(C(C)(C)C)cc1	-11	3	17	-4
CCOC(=O)c1sc(N(Cc2ccccc2)C(=O)COC(=O)c2ccc(O)cc2)nc1C	-40	11*	-74	14
COc1ccc(C2C(C#N)=C(N)OC3=C2C(=O)CC(C)(C)C3)cc1Cn1nc(C)c([N+](=O)[O-])c1C (stereo not given)	17	-2	5	-1
O=S(=O)(NN=C1CCCCCC1)c1ccccc1	-28	13*	1	0
OCCN1CCN(C2CCC(c3ccc(F)cc3)c3ccc(F)cc32)CC1 (stereo not given)	-7	-6	-21	4
C=CCNC(=O)c1onc(CSc2ccccc2)c1C(=O)NCC=C	17	-2	0	0
